In publication PMC7862700, “An all-to-all approach to the identification of sequence-specific readers for epigenetic DNA modifications on cytosine”:

Key:
Assay in all cases: DAPPL (digital affinity profiling via proximity ligation, sequencing); 10 mM Tris-HCl pH 7.5, 50 mM NaCl, 1 mM DTT, 4% glycerol, room temperature, 30 min; GST-TFs on glutathione beads, 16-mer random dsDNA library, 0.1% formaldehyde crosslink after washing; high values mean tight binding
Conditions in all cases: protein: recombinant; tags: N-terminal GST; dsDNA, one strand shown
ETV2 = biological target: T1, ETV2 (Homo sapiens, UniProt O00321 1-342)
T1 sequence: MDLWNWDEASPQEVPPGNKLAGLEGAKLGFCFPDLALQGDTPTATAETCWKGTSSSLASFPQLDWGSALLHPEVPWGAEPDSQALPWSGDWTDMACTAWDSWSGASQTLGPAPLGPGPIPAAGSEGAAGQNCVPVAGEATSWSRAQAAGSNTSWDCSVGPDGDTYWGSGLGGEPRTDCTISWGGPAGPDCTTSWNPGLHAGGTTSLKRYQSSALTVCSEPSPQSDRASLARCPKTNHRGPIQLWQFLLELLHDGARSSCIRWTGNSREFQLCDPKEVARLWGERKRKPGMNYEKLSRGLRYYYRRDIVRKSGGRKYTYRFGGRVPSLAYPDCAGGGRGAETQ
How it was run: (§1)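 A tag-only sample was pooled with DNA-barcoded human transcription factors that had been expressed in yeast as GST fusions and captured on glutathione beads. The pools were incubated for 30 min at room temperature with 200 nmole of a random double-stranded 16-mer DNA library in Tris/NaCl/DTT/glycerol buffer, then washed, crosslinked with 0.1% formaldehyde, proximity-ligated (BsaI/T4 ligase, 1 h, 37 °C), PCR-amplified and sequenced on an Illumina NextSeq500. Binding signal is each hexamer's read frequency for a factor divided by its frequency for the tag-only sample.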

ELF3 = biological target: T2, ELF3 (Homo sapiens, UniProt P78545 1-371)
T2 sequence: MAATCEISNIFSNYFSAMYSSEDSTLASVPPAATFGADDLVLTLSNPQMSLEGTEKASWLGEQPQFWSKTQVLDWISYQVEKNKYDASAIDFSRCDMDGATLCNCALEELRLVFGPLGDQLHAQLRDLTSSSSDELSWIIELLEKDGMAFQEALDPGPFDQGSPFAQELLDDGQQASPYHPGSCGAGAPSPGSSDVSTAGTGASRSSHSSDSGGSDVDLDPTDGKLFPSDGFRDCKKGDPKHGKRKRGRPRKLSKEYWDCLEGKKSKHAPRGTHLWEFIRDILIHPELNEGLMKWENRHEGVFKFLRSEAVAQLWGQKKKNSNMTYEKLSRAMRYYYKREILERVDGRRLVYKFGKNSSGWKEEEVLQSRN
How it was run: as §1

ETV1 = ETV1 (Homo sapiens, UniProt P50549 1-477)
Chain of ETV1 (P50549 whole entry): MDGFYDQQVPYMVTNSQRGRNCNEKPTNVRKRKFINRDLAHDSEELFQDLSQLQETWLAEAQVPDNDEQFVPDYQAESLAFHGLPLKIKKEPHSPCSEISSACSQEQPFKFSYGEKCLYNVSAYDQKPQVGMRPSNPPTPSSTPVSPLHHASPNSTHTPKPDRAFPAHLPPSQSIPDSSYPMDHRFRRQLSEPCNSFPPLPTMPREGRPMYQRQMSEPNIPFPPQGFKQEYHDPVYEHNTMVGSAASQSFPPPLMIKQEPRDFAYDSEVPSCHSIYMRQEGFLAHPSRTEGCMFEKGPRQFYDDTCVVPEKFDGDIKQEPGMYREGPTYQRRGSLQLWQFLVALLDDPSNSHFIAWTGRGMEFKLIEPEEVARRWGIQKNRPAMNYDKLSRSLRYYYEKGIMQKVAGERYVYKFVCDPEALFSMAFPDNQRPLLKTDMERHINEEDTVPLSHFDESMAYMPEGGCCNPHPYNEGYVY
How it was run: as §1

ERF = biological target: T3, ERF (Homo sapiens, UniProt P50548 1-548)
T3 sequence: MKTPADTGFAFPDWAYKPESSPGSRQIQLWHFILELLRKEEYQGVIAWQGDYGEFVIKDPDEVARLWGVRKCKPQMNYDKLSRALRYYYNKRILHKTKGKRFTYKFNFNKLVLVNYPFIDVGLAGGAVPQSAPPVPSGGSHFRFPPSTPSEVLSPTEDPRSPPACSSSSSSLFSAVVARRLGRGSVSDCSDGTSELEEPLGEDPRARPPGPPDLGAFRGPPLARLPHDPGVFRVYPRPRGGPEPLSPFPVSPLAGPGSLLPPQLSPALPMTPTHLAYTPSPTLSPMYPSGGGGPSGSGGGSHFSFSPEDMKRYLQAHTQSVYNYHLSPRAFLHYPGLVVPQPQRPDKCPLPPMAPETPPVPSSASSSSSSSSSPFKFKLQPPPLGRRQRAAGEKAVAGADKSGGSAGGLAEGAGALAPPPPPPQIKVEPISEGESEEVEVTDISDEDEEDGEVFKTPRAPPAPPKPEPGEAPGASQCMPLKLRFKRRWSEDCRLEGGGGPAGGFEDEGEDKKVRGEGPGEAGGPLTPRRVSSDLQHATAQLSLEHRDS
How it was run: as §1

ETV3L = biological target: T4, ETV3L (Homo sapiens, UniProt Q6ZN32 1-361)
T4 sequence: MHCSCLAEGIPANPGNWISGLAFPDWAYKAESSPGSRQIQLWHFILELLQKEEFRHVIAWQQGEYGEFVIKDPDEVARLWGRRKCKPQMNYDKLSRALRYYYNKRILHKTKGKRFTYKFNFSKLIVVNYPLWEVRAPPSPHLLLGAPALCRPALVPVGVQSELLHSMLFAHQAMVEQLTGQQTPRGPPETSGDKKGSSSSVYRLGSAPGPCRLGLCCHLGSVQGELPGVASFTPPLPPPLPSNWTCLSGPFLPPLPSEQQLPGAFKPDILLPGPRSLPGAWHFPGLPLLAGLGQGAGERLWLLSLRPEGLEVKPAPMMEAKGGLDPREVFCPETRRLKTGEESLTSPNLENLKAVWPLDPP
How it was run: as §1

ETS2 = biological target: T5, ETS2 (Homo sapiens, UniProt P15036 1-469)
T5 sequence: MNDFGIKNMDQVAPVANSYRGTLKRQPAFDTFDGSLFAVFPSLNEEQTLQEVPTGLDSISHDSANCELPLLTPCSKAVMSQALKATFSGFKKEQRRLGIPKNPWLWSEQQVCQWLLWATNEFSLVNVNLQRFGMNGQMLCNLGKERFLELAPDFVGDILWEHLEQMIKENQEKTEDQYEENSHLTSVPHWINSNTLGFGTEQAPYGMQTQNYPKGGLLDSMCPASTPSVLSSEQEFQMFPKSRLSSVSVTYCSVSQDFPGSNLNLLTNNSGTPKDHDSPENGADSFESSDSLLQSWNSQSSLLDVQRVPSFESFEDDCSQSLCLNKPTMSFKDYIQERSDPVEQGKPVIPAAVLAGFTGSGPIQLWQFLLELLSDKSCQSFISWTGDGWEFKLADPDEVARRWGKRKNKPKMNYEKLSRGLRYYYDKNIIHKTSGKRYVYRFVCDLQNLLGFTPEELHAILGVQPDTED
How it was run: as §1

SPDEF = biological target: T6, SPDEF (Homo sapiens, UniProt O95238 1-335)
T6 sequence: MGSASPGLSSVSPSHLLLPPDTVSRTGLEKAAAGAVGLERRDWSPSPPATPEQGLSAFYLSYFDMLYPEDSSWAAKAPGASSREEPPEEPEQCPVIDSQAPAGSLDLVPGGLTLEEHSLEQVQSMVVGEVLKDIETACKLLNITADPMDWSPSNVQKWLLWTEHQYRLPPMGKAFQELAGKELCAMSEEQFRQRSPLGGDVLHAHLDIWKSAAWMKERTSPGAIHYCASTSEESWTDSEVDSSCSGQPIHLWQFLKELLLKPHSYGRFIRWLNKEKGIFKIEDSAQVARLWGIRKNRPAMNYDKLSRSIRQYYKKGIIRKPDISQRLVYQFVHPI
How it was run: as §1

ETV7 = biological target: T7, ETV7 (Homo sapiens, UniProt Q9Y603 1-341)
T7 sequence: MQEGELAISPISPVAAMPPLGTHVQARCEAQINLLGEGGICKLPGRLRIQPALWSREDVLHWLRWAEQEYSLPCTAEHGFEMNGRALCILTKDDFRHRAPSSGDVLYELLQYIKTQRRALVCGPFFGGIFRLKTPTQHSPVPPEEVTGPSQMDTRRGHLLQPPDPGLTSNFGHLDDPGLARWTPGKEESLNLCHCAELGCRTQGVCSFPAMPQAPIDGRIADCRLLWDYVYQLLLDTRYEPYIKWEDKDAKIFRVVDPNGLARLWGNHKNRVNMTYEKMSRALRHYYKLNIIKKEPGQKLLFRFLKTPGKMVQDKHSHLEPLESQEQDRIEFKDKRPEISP
How it was run: as §1

ETV3 = biological target: T8, ETV3 (Homo sapiens, UniProt P41162-2 1-143)
T8 sequence: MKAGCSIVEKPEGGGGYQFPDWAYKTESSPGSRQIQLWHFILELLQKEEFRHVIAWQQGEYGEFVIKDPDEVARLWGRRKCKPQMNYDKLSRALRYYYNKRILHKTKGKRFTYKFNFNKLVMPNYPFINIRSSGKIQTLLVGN
How it was run: as §1

ETV6 = ETV6 (Homo sapiens, UniProt P41212 1-452)
Chain of ETV6 (P41212 whole entry): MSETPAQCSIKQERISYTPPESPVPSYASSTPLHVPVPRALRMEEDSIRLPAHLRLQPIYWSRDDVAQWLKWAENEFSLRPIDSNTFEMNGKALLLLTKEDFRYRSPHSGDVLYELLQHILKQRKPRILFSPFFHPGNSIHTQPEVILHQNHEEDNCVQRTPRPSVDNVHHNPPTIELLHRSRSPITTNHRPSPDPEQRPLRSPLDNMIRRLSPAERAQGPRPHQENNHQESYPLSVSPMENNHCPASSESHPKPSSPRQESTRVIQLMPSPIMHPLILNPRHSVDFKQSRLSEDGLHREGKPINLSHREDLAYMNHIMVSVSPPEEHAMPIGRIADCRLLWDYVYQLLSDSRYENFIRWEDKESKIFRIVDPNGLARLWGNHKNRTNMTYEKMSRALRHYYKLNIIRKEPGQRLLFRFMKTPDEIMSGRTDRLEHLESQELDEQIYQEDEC
How it was run: as §1

Question: What does the source list for TCAAGT?
Answer: binding signal (ETV2): 1.06 fold enrichment (6-mer frequency, TF over GST control); binding signal (ELF3): 1.13 fold enrichment (6-mer frequency, TF over GST control); binding signal (ETV1): 1.15 fold enrichment (6-mer frequency, TF over GST control); binding signal (ERF): 1.06 fold enrichment (6-mer frequency, TF over GST control); binding signal (ETV3L): 1.12 fold enrichment (6-mer frequency, TF over GST control); binding signal (ETS2): 1.09 fold enrichment (6-mer frequency, TF over GST control); binding signal (SPDEF): 1.17 fold enrichment (6-mer frequency, TF over GST control); binding signal (ETV7): 1.03 fold enrichment (6-mer frequency, TF over GST control); binding signal (ETV3): 1.1 fold enrichment (6-mer frequency, TF over GST control); binding signal (ETV6): 1.07 fold enrichment (6-mer frequency, TF over GST control)
